PubChem BioAssay (EPA / NIEHS)
Calls of active or inactive are those of the source. Rule for the calls: active = hit-call score of the fitted dose curve at least 0.9, where 1 is the maximum; inactive = score below 0.9.

Assay: ATG_TAL_CIS: Attagene CIS-FACTORIAL HepG2 Assay for human TAL Basal Promoter (AID 2282966)
Details: HepG2 Attagene cis-factorial TAL promoter reporter; actives raise or lower the signal
Method: ATG_CIS is a cell-based, multiplexed-readout assay that uses HepG2, a human liver cell line, with measurements taken at 24 hours after chemical dosing in a 24-well plate.ATG_TAL_CIS is one of 52 assay component(s) measured or calculated from the ATG_CIS assay. It is designed to make measurements of mRNA induction, a form of inducible reporter, as detected with fluorescence intensity signals by Reverse transcription polymerase chain reaction (RT-PCR) and Capillary electrophoresis technology.Data from the assay component ATG_TAL_CIS was analyzed into 1 assay endpoint. This assay endpoint, ATG_TAL_CIS, was analyzed with bidirectional fitting relative to DMSO as the negative control and baseline of activity. Using a type of inducible reporter, measures of mRNA for gain or loss-of-signal activity can be used to understand the background control at the transcription factor-level as they relate to the gene . Furthermore, this assay endpoint can be referred to as a secondary readout, because this assay has produced multiple assay endpoints where this one serves a background control function. To generalize the intended target to other relatable targets, this assay endpoint is annotated to the background measurement intended target family, where the subfamily is internal marker.
Human liver HepG2 cells are transiently transfected with multiple reporter transcription units (MRTUs) in 6-well plates using FuGene 6 reagent (Roche; 3 ml FuGene/1 mg DNA). The MRTU constructs are regulated by a cis-regulating element (promoter). […] A major difference between the CIS and TRANS system is that in CIS activities of endogenous TFs are measured, whereas the TRANS assay evaluates changes in activities of exogenous, chimeric NR-Gal4 proteins. […] At the end of 24 hour incubation, total RNA was isolated using TriZol reagent (Invitrogen). The isolated RNA is then reverse-transcribed using oligo(dT) primer and Mo-MLV reverse transcriptase (Invitrogen) with DNAse I (Ambion) treatment for 30 min. The one-tenth of the produced cDNA was amplified by PCR using Taq DNA polymerase (Invitrogen) and two reporter sequence-specific primers. The PCR products were fluorescently labeled by primer extension with 6-arboxyfluorescein (6-FAM) 5'-labeled reporter sequence-specific primer (2 min at 95 C, 20 s at 68 C and 10 min at 72 C) and these products were digested with 5U of HpaI (New England Biolabs) for 2h at 37 C. The fragments were purified using Qiaquick PCR columns (Qiagen), analyzed on an ABI 3130xL genetic analyzer (Applied Biosystems) with peak positions identified by using a set of X-rhodamine (ROX)-labeled MapMarker1000 molecular weight standards (BioVentures). The raw capillary electrophoresis data was processed using Attagraph software (Attagene).
With [Cl-].[Cl-].[Cl-].[Yb+3] the outcome was “inactive”. For CC(C)COP(=O)(OCC(C)C)OCC(C)C, the outcome was “inactive”. With O=c1[nH]c(Cl)c(Cl)cc1Cl the outcome was “inactive”. With Cl/C=C\CCl the outcome was “inactive”. With CC(C)(O)C#N the outcome was “inactive”. In the case of CC(C)(c1cc(Cl)c(O)c(Cl)c1)c1cc(Cl)c(O)c(Cl)c1, the outcome is reported as “inactive”. With Cc1ccc(OP(=O)(Oc2ccc(C)cc2)Oc2ccc(C)cc2)cc1 (tested in a mixture with another compound) the outcome was “inactive”. In the case of C=CCO, the outcome is reported as “inactive”. In the case of CC1(C)[C@H](C(=O)O[C@H](C#N)c2cccc(Oc3ccccc3)c2)[C@@H]1C=C(Br)Br, the outcome is reported as “inactive”. For Nc1ccccc1, the outcome was “inactive”. With O=[N+]([O-])O the outcome was “inactive”. With CCCC=NO the outcome was “inactive”. With CCCOC(=O)c1ccccc1C(=O)OCCC the outcome was “inactive”. With CCC(C)c1cc(C(C)(C)C)cc(-n2nc3ccccc3n2)c1O (stereo not given) the outcome was “inactive”. For O=S(=O)(c1ccccc1)c1ccccc1, the outcome was “inactive”. For O=[N+]([O-])C=Cc1ccccc1, the outcome was “inactive”. With CN(C)CCC#N the outcome was “inactive”. For Cc1cc(C)c(C2=C(OC(=O)CC(C)(C)C)C3(CCCC3)OC2=O)c(C)c1, the outcome was “inactive”. For C=C(Cl)CCl, the outcome was “inactive”. In the case of CCCCCc1cc(O)cc(O)c1, the AC50 is reported as 100 µM (active). With Oc1cc(Cl)ccc1Cl the outcome was “inactive”. With CCOP(=O)(OCC)Oc1ccc([N+](=O)[O-])cc1 the outcome was “inactive”. In the case of O=C(O)c1cc[c]([Hg][Cl])cc1, the outcome is reported as “inactive”. With CN(C)C(=O)C(c1ccccc1)c1ccccc1 the outcome was “inactive”. In the case of CCC(Br)(CC)C(=O)NC(N)=O, the outcome is reported as “inactive”. In the case of SCc1ccco1, the outcome is reported as “inactive”. For Nc1ccc(Cl)c(Cl)c1, the outcome was “inactive”. For CC(Cc1ccc(C(C)(C)C)cc1)CN1C[C@@H](C)O[C@@H](C)C1 (stereo not given in full), the outcome was “inactive”. With CN1C(=O)CCS(=O)(=O)C1c1ccc(Cl)cc1 (stereo not given) the outcome was “inactive”. In the case of CC1(C)CC(=O)CC(C)(C)N1[O], the outcome is reported as “inactive”. In the case of Cc1ncc(C[n+]2csc(CCO)c2C)c(N)n1, the outcome is reported as “inactive”. In the case of Clc1ccc(-c2ccccc2)cc1, the outcome is reported as “inactive”. With ClCCCCCCCl the outcome was “inactive”. In the case of ClCC(Cl)Cl, the outcome is reported as “inactive”. For Nc1ccc(-c2ccc(N)c(N)c2)cc1N, the outcome was “inactive”. In the case of c1ccc(Nc2ccc3ccccc3c2)cc1, the outcome is reported as “inactive”. With COc1cc(OC)c(OC)cc1C=O the outcome was “inactive”. For CC1CCCC1.[C-]#[O+].[C-]#[O+].[C-]#[O+].[Mn], the outcome was “inactive”. For Nc1ccccc1C(=O)Oc1ccc2ccccc2c1, the AC50 was 116 µM (active). With CCC(=O)c1ccc(Cl)cc1 the outcome was “inactive”.
